Among the data in PubChem BioAssay (EPA / NIEHS) are AC50 and outcome values, retold here.

Activity calls are given as the source filed them. Rule for the calls: active = hit-call score of the fitted dose curve at least 0.9, where 1 is the maximum; inactive = score below 0.9.

Conditions in all cases: mRNA level, 48 h; actives raise or lower the signal
Read-out in experiment [1]: Cytochrome P450 (CYP2B6), CYP2B6 (gene 1555)
The experiment can be described thus: LTEA_HepaRG_CYP2B6: Life Technologies and Expression Analysis (LTEA) Assay for Cytochrome P450 (CYP2B6) using HepaRG (AID 2283481). A digest of the protocol:
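Differentiated human HepaRG cells in serum-free induction medium, dosed in duplicate for 48 h over 8 half-log concentrations topping at 100 uM (0.5% DMSO). CYP2B6 mRNA measured by TaqMan qRT-PCR, normalized to ACTB, GAPDH, POLR2A; bidirectional fit versus DMSO.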

Read-out in experiment [2]: Cytochrome P450 2C19 (Homo sapiens) (UniProt P33261)
The experiment can be described thus: LTEA_HepaRG_CYP2C19: Life Technologies and Expression Analysis (LTEA) Assay for CYP2C19 using HepaRG (AID 2283482). The essentials:
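Differentiated HepaRG cells in serum-free induction medium exposed 48 h in duplicate, 8 concentrations from 100 uM by half-log steps in 0.5% DMSO. CYP2C19 mRNA measured by TaqMan qRT-PCR, normalized to ACTB, GAPDH, POLR2A. Bidirectional fit versus DMSO.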

Read-out in experiment [3]: CYP2C8 (gene 1558)
The experiment can be described thus: LTEA_HepaRG_CYP2C8: Life Technologies and Expression Analysis (LTEA) Assay for CYP2C8 using HepaRG (AID 2283483). A digest of the protocol:
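This is a transcriptional endpoint in HepaRG cultures: 48 h exposure, highest concentration 100 uM. CYP2C8 mRNA is quantified by TaqMan qRT-PCR.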

Read-out in experiment [4]: CYP2C9 (gene 1559)
The experiment can be described thus: LTEA_HepaRG_CYP2C9: Life Technologies and Expression Analysis (LTEA) Assay for CYP2C9 using HepaRG (AID 2283484). A digest of the protocol:
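Eight-point concentration-response (highest 100 uM, half-log dilutions) in HepaRG cells for 48 h; CYP2C9 expression by qRT-PCR normalized to ACTB, GAPDH, POLR2A. Bidirectional fit, DMSO baseline.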

Read-out in experiment [5]: CYP2E1 (gene 1571)
The experiment can be described thus: LTEA_HepaRG_CYP2E1: Life Technologies and Expression Analysis (LTEA) Assay for CYP2E1 using HepaRG (AID 2283485). A digest of the protocol:
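Assay uses 48 h exposure of HepaRG hepatic cells, eight concentrations to 100 uM. Expression of CYP2E1 is quantified by TaqMan qRT-PCR with ACTB, GAPDH and POLR2A normalization; curves fitted in both directions relative to vehicle.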

Read-out in experiment [6]: CYP4A11 (gene 1579)
The experiment can be described thus: LTEA_HepaRG_CYP4A11: Life Technologies and Expression Analysis (LTEA) Assay for CYP4A11 using HepaRG (AID 2283486). The essentials: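 Differentiated HepaRG cells, 48 h after plating, exposed in duplicate for 48 h to 8 half-log concentrations up to 100 uM in 0.5% DMSO in serum-free induction medium. CYP4A11 mRNA measured by TaqMan qRT-PCR, normalized to ACTB, GAPDH and POLR2A.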

Read-out in experiment [7]: Cytochrome P450 3A4 (Homo sapiens) (UniProt P08684)
The experiment can be described thus: LTEA_HepaRG_CYP3A4: Life Technologies and Expression Analysis (LTEA) Assay for CYP3A4 using HepaRG (AID 2283487). The essentials: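 Differentiated HepaRG cells, plated 48 h, then dosed 48 h in serum-free induction medium with 0.5% DMSO, 8 half-log concentrations up to 100 uM, duplicate. CYP3A4 mRNA by qRT-PCR, normalized to ACTB/GAPDH/POLR2A; bidirectional fit versus DMSO.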

Read-out in experiment [8]: DNA damage-inducible transcript 3 (DDIT3), DDIT3 (gene 1649)
The experiment can be described thus: LTEA_HepaRG_DDIT3: Life Technologies and Expression Analysis (LTEA) Assay for DNA damage-inducible transcript 3 (DDIT3) using HepaRG (AID 2283488). A digest of the protocol:
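Eight-point concentration-response (100 uM highest, half-log dilutions) in HepaRG, 48 h, duplicate wells. Endpoint: qRT-PCR mRNA, normalized (ACTB, GAPDH, POLR2A), bidirectional fitting with DMSO as baseline.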

Read-out in experiment [9]: Pro-epidermal growth factor (Homo sapiens) (UniProt P01133)
The experiment can be described thus: LTEA_HepaRG_EGF: Life Technologies and Expression Analysis (LTEA) Assay for Epidermal growth factor (EGF) using HepaRG (AID 2283489). A digest of the protocol: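 HepaRG cells (~100,000/well, 48 h pre-culture) exposed in duplicate for 48 h in serum-free induction medium to 8 half-log concentrations up to 100 uM in 0.5% DMSO. EGF mRNA by qRT-PCR, normalized to ACTB/GAPDH/POLR2A; bidirectional fit versus DMSO.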

Read-out in experiment [10]: Early growth response protein 1 (EGR1) transcription factor, EGR1 (gene 1958)
The experiment can be described thus: LTEA_HepaRG_EGR1: Life Technologies and Expression Analysis (LTEA) Assay for Early growth response protein 1 (EGR1) transcription factor using HepaRG (AID 2283490). The essentials:
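EGR1 expression change in human HepaRG after 48 h chemical exposure, assessed by housekeeping-normalized qRT-PCR; concentration-response up to 100 uM, fitted in both directions against DMSO controls.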

Read-out in experiment [11]: Cytochrome P450 3A7 (Homo sapiens) (UniProt P24462)
The experiment can be described thus: LTEA_HepaRG_CYP3A7: Life Technologies and Expression Analysis (LTEA) Assay for CYP3A7 using HepaRG (AID 2283492). A digest of the protocol: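 Differentiated HepaRG cells in serum-free induction medium exposed 48 h in duplicate to 8-point half-log series from 100 uM top in 0.5% DMSO. CYP3A7 mRNA by qRT-PCR, normalized to ACTB/GAPDH/POLR2A, bidirectional fit versus DMSO.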

Read-out in experiment [12]: Fatty Acid-Binding Protein 1 (FABP1), FABP1 (gene 2168)
The experiment can be described thus: LTEA_HepaRG_FABP1: Life Technologies and Expression Analysis (LTEA) Assay for Fatty Acid-Binding Protein 1 (FABP1) using HepaRG (AID 2283494). A digest of the protocol:
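Values reflect bidirectional concentration-response fitting of FABP1 mRNA change against 0.5% DMSO controls. Human HepaRG cultures received eight half-log doses (top 100 uM) for 48 h; expression quantified by TaqMan qRT-PCR with housekeeping-gene normalization.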

Read-out in experiment [13]: Cytochrome P450 4A22 (Homo sapiens) (UniProt Q5TCH4)
The experiment can be described thus: LTEA_HepaRG_CYP4A22: Life Technologies and Expression Analysis (LTEA) Assay for Cytochrome P450 4A22 (CYP4A22) using HepaRG (AID 2283495). A digest of the protocol: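 Differentiated HepaRG cells in serum-free induction medium exposed 48 h in duplicate to eight half-log concentrations up to 100 uM in 0.5% DMSO. CYP4A22 mRNA quantified by TaqMan qRT-PCR, normalized to ACTB, GAPDH and POLR2A; bidirectional fit versus DMSO.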

Read-out in experiment [14]: Cytochrome P450 7A1 (Homo sapiens) (UniProt P22680)
The experiment can be described thus: LTEA_HepaRG_CYP7A1: Life Technologies and Expression Analysis (LTEA) Assay for Cytochrome P450 7A1 (CYP7A1) using HepaRG (AID 2283496). A digest of the protocol: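 Using 0.5% DMSO as vehicle and baseline, chemicals were tested in duplicate over an 8-point range from 100 uM on HepaRG cells for 48 h; qRT-PCR signals were normalised to ACTB, GAPDH and POLR2A.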

Read-out in experiment [15]: Glutathione S-Transferase (GSTA2), GSTA2 (gene 2939)
The experiment can be described thus: LTEA_HepaRG_GSTA2: Life Technologies and Expression Analysis (LTEA) Assay for Glutathione S-Transferase (GSTA2) using HepaRG (AID 2283497). A digest of the protocol: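 Oxidative-stress marker GSTA2 is quantified by TaqMan qRT-PCR in HepaRG cultures treated 48 h across an eight-point range to 100 uM. Expression is normalized to endogenous controls and compared with 0.5% DMSO vehicle.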

Read-out in experiment [16]: Glutamate-cysteine ligase catalytic (GCLC), GCLC (gene 2729)
The experiment can be described thus: LTEA_HepaRG_GCLC: Life Technologies and Expression Analysis (LTEA) Assay for Glutamate-cysteine ligase catalytic (GCLC) using HepaRG (AID 2283498). The essentials: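 Oxidative-stress marker GCLC is measured as mRNA change in human HepaRG liver cells after 48 h chemical treatment in 0.5% DMSO, eight concentrations from 100 uM. Activity is fitted bidirectionally against vehicle.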

Read-out in experiment [17]: growth arrest and DNA damage 45 (GADD45G), GADD45G (gene 10912)
The experiment can be described thus: LTEA_HepaRG_GADD45G: Life Technologies and Expression Analysis (LTEA) Assay for growth arrest and DNA damage 45 (GADD45G) using HepaRG (AID 2283499). The essentials:
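Differentiated human HepaRG cells, 48 h post-plating, exposed 48 h in serum-free induction medium to 8 half-log concentrations (top 100 uM, 0.5% DMSO) in duplicate. GADD45G mRNA measured by Fluidigm TaqMan qRT-PCR, normalized to ACTB, GAPDH, POLR2A; bidirectional fit versus DMSO.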

Read-out in experiment [18]: Glutamate-cysteine ligase regulatory (GCLM), GCLM (gene 2730)
The experiment can be described thus: LTEA_HepaRG_GCLM: Life Technologies and Expression Analysis (LTEA) Assay for Glutamate-cysteine ligase regulatory (GCLM) using HepaRG (AID 2283500). The essentials: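 In this multiplexed HepaRG gene-expression assay, GCLM mRNA change after 48 h treatment (8 concentrations, max 100 uM) was scored against DMSO by bidirectional curve fitting.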

Read-out in experiment [19]: Ezrin (EZR), EZR (gene 7430)
The experiment can be described thus: LTEA_HepaRG_EZR: Life Technologies and Expression Analysis (LTEA) Assay for Ezrin (EZR) using HepaRG (AID 2283491). A digest of the protocol:
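EZR transcript levels came from Fluidigm qRT-PCR and were normalized to three housekeeping genes after 48 h chemical exposure of HepaRG cells. Dosing used an 8-point half-log series with a 100 uM top concentration in 0.5% DMSO, tested in duplicate; both directions were fitted versus vehicle.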

Read-out in experiment [20]: CYP3A5 (gene 1577)
The experiment can be described thus: LTEA_HepaRG_CYP3A5: Life Technologies and Expression Analysis (LTEA) Assay for CYP3A5 using HepaRG (AID 2283493). The essentials: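 Readout was CYP3A5 mRNA by qRT-PCR. HepaRG cultures were exposed for 48 h in serum-free induction medium to chemicals at up to 100 uM, and responses were fitted in both directions relative to DMSO vehicle.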

Cytochrome P450 3A7 (Homo sapiens), sequence (P24462 whole entry, looked up): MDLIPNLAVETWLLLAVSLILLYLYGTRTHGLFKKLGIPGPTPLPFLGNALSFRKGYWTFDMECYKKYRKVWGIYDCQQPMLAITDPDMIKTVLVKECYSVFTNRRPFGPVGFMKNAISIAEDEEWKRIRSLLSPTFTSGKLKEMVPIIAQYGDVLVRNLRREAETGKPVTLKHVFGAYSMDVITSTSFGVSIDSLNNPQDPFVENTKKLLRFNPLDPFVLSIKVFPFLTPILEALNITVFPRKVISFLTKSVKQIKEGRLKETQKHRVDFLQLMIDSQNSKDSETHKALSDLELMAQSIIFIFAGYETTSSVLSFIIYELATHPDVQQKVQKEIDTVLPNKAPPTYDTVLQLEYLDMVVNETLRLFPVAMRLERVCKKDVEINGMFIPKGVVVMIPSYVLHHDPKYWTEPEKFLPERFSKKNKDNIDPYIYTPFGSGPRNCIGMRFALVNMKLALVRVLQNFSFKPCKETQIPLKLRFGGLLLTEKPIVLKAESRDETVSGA
Cytochrome P450 2C19 (Homo sapiens), sequence (P33261 whole entry, looked up): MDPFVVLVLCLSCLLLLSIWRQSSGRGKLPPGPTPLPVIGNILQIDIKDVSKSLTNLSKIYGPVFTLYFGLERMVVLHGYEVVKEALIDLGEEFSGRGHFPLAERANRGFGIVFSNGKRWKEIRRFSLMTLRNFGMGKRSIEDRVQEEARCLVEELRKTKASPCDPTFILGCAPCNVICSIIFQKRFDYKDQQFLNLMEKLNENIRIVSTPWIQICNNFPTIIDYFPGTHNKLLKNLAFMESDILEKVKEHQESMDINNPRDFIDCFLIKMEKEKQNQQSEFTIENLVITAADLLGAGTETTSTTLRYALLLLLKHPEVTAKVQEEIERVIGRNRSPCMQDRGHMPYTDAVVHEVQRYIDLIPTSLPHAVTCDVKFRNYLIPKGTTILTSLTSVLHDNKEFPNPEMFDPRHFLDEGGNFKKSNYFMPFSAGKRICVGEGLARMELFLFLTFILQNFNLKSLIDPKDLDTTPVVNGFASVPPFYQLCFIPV
Cytochrome P450 3A4 (Homo sapiens), sequence (P08684 whole entry, looked up): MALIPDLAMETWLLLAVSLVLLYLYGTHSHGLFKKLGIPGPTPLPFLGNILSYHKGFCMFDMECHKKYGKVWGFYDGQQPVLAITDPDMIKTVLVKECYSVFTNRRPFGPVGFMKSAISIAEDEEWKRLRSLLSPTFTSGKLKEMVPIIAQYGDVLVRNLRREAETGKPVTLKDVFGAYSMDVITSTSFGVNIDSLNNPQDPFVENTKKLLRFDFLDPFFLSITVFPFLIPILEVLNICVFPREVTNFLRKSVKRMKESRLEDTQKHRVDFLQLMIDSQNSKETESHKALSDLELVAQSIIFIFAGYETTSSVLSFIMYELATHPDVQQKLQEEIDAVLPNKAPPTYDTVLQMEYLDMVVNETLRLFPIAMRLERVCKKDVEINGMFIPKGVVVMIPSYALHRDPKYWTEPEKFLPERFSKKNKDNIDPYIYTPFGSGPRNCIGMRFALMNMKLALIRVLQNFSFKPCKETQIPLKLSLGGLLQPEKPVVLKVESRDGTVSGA

Consider `Cn1cc(-c2ccccc2)c(=O)c(-c2cccc(C(F)(F)F)c2)c1`, for which the AC50 was 1.09 µM (active) in [1]; 4.63 µM (active) in experiment [2]; 3.59 µM (active) in [3]; 0.468 µM (active) in experiment [4]; 11.9 µM (active) in experiment [5]; 2.92 µM (active) in experiment [7]. The figures for the AC50 in experiment [8], in experiment [11] and in experiment [17] were 89.8 µM (active), 1.52 µM (active) and 50 µM (active), respectively. Also, the outcome in [6], in experiment [9], in [10], in experiment [12], in experiment [13] and in experiment [14] was inactive. In addition, the call in [15], in [16] and in experiment [18] was inactive.

Turning to `CN(C)[C@@H]1C(=O)C(C(N)=O)=C(O)[C@@]2(O)C(=O)C3=C(O)c4c(O)cccc4[C@@](C)(O)[C@H]3C[C@@H]12`, the result in experiment [1], in experiment [2], in experiment [3], in experiment [5], in experiment [6] and in experiment [7] was inactive. In addition, the call in experiment [8], in experiment [9], in [10], in experiment [11], in [12] and in experiment [13] was inactive. For the same compound, the result in [14], in [15], in [16] and in [17] was inactive.

Take `Cc1ccc(N)c(N)c1`: the AC50 was 50 µM (active) in experiment [1]; 50 µM (active) in experiment [5]; 35.9 µM (active) in [11]; 74.8 µM (active) in experiment [12]; 28.9 µM (active) in [15]. The outcome in [2], in experiment [3], in experiment [4], in experiment [6], in experiment [7] and in experiment [8] was inactive. For the same compound, the result in experiment [9], in experiment [10], in [13], in experiment [14], in experiment [16] and in experiment [17] was inactive.

With `CCC[CH2][Sn]([Cl])([CH2]CCC)[CH2]CCC`, the AC50 was 2.53 µM (active) in [1]; 1.37 µM (active) in experiment [2]; 2.42 µM (active) in experiment [3]; 2.23 µM (active) in experiment [4]; 0.505 µM (active) in experiment [5]; 2.27 µM (active) in [7]. Also, the AC50 in experiment [8] is 2.28 µM (active); in experiment [10] it was 50 µM (active); in experiment [11], 0.377 µM (active); in experiment [20], 82.8 µM (active); in [12], 2.31 µM (active); in experiment [15], 1.67 µM (active). For the same compound, the figures for the AC50 in [16] and in [17] were 50 µM (active) and 5.56 µM (active), respectively. Moreover, the compound was called inactive in [6] and in [19].
